Assay results: PubChem BioAssay
The source made the active and inactive calls.

Experiments:
[1] = binders of probe aFSTL3 on microarray, primary screen, stem cell growth factor project, biochemical, small-molecule microarray, fluorescence 635/667 (AID 1064); conditions: higher = more signal;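 further: measures binding of the biotinylated anti-FSTL3 antibody to printed compounds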
[2] = binders from COS7 lysate, DM2A8 probe, primary screen, torsin A project, cell lysate, small-molecule microarray, fluorescence 635/667 (AID 1065); conditions: higher = more signal, COS7 lysate expressing mutant human TOR1A
[3] = binders of probe aFGF2 on microarray, primary screen, stem cell growth factor project, biochemical, small-molecule microarray, fluorescence 635/667 (AID 1067); conditions: higher = more signal;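 further: measures binding of biotinylated aFGF2 protein to printed compounds on slides; z-score merges feature fluorescence and signal-to-noise across triplicate slides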
[4] = binders of probe aFGF10 on microarray, primary screen, stem cell growth factor project, biochemical, small-molecule microarray, fluorescence 635/667 (AID 1071); conditions: higher = more signal;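 further: score merges 667 nm spot intensity and signal to noise from triplicate slides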
[5] = biological target: Neurogenic locus notch homolog protein 2 (Homo sapiens) (UniProt Q04721); experiment: Notch2 binders on small-molecule microarrays, primary screen, biochemical, small-molecule microarray, 635 nm fluorescence, stem cell growth factors (AID 1073); conditions: Notch2 binding, higher = more signal
[6] = biological target: Pro-neuregulin-1, membrane-bound isoform (Homo sapiens) (UniProt Q02297); experiment: NRG1 binders on small-molecule microarrays, primary screen, psychiatric disease protein project, biochemical, small-molecule microarray, fluorescence 635/667 (AID 1075); conditions: NRG1 binding, 635 nm fluorescence, higher = more signal;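 further: score combines 667 nm spot fluorescence with signal to noise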
Chain of Pro-neuregulin-1, membrane-bound isoform (Homo sapiens) (Q02297 whole entry, looked up, the tested form may be a part, canonical isoform): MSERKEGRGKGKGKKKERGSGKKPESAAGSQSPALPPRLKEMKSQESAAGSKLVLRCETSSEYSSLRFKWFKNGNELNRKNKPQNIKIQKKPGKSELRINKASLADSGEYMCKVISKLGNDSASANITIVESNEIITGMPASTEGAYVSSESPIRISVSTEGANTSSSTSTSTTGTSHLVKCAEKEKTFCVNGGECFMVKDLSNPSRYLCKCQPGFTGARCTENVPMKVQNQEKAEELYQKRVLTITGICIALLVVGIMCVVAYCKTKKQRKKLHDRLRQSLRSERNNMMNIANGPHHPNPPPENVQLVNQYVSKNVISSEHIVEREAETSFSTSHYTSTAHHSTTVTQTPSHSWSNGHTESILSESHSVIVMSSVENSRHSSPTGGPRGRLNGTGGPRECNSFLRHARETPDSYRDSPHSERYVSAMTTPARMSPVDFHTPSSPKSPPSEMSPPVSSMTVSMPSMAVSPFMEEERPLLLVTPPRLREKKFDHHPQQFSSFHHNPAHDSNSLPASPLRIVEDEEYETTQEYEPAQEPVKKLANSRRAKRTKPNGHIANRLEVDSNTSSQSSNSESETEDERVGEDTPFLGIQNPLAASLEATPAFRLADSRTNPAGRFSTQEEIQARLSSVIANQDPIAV

[7] = system: Neuregulin-1 EGF-like domain; experiment: binders of neuregulin-1 EGF-like domain, primary screen, biochemical, small-molecule microarray, 635 nm fluorescence (AID 1081); conditions: small-molecule microarray binding, higher = more signal;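 further: binding of the protein to compounds printed on small-molecule microarray slides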
[8] = FRG1 promoter luciferase signal modulators, primary screen, FRG1 inhibition for FSHD, cell-based, C2C12 myotubes, firefly/Renilla luciferase, luminescence (AID 1084); conditions: higher = more signal, called active from +8 up or from −8 down
[9] = binders of probe aFST on microarray, primary screen, stem cell growth factor project, biochemical, small-molecule microarray, fluorescence 635/667 (AID 1086); conditions: higher = more signal;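 further: score merges 667 nm fluorescence with signal-to-noise of each printed compound spot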
[10] = binders of probe aHhip on microarray, primary screen, stem cell growth factor project, biochemical, small-molecule microarray, fluorescence 635/667 (AID 1087); conditions: higher = more signal;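 further: score merges spot fluorescence at 667nm with spot signal to noise ratio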
[11] = system: PRMT1 (protein arginine N-methyltransferase 1); experiment: PRMT1 binders on small-molecule microarrays, primary screen, biochemical, small-molecule microarray, 635 nm fluorescence (AID 1088); conditions: small-molecule microarray binding, higher = more signal;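 further: binding of Prmt1 protein to compounds spotted on small-molecule microarray slides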
[12] = yeast growth modulation, basal conditions, primary screen, YJM789 clinical isolate, OD600, 24 h (AID 1089);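 further: growth of clinical yeast isolate S. cerevisiae YJM 789 seeded 1000 cells per well; test concentration not given here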; conditions: S. cerevisiae YJM789 growth, higher = more signal, called active from +8 up or from −8 down
[13] = fission yeast growth modulation, primary screen, strain 972, OD600, 24 h, no modulator (AID 1090);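 further: basal condition with compound alone and no growth modifier present; test concentration not given here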; conditions: S. pombe 972 growth, higher = more signal, called active from +8 up or from −8 down
[14] = S. cerevisiae growth modulation with rapamycin, primary screen, strain BY4716, OD600, 96 h (AID 1091); conditions: higher = more signal, called active from +8 up or from −8 down; further: test concentration not given here
[15] = biological target: Torsin-1A-interacting protein 2 (Homo sapiens) (UniProt Q8NFQ8); experiment: LULL1 binders on small-molecule microarray, primary screen, cell lysate, human LULL1 lysate, 635/667 nm fluorescence (AID 1092); conditions: hLULL1 lysate binding, 635 nm fluorescence, higher = more signal;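 further: probe is lysate of COS7 cells overexpressing human LULL1; score merges per-feature 667 nm fluorescence with signal-to-noise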
Chain of Torsin-1A-interacting protein 2 (Homo sapiens) (Q8NFQ8 whole entry, looked up): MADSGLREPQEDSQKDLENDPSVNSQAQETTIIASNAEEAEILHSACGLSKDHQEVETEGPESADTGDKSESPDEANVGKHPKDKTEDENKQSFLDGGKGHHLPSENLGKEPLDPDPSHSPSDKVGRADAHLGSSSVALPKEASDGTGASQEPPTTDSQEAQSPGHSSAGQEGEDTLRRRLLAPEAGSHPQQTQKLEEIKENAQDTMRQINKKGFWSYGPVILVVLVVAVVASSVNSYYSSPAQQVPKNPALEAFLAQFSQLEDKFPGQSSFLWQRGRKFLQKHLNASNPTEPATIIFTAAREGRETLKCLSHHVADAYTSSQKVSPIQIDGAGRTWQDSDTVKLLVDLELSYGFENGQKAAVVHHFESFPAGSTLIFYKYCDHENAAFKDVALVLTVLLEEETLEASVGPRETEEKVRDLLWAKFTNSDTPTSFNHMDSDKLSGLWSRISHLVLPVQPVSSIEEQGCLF

[16] = E. coli growth modulation, two-sided OD650, primary screen, E. coli filamentation project, strain DRC41, 24 h (AID 1093); conditions: OD650, 24 h, higher = more signal, called active from +8 up or from −8 down;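 further: MC1000 strain lacking acrAB efflux and sulA so SOS filamentation is blocked; test concentration not given here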
[17] = small-molecule microarray binders of probe aLefty2, primary screen, biochemical, biotinylated probe, 635/667 nm fluorescence (AID 1094); conditions: higher = more signal;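 further: score merges spot fluorescence near 667 nm with spot signal-to-noise ratio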
[18] = system: Noggin (protein binding on small-molecule microarray); experiment: Noggin binders on small-molecule microarray, primary screen, biochemical, 635/667 nm fluorescence (AID 1095); conditions: 635 nm fluorescence, higher = more signal;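 further: score merges 667 nm feature fluorescence with signal to noise over triplicate slides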
[19] = biological target: Neurogenic locus notch homolog protein 3 (Homo sapiens) (UniProt Q9UM47); experiment: NOTCH3 binders on small-molecule microarray, primary screen, biochemical, 635/667 nm fluorescence (AID 1096); conditions: NOTCH3 binding, 635 nm fluorescence, higher = more signal
Chain of Neurogenic locus notch homolog protein 3 (Homo sapiens) (Q9UM47 whole entry, looked up): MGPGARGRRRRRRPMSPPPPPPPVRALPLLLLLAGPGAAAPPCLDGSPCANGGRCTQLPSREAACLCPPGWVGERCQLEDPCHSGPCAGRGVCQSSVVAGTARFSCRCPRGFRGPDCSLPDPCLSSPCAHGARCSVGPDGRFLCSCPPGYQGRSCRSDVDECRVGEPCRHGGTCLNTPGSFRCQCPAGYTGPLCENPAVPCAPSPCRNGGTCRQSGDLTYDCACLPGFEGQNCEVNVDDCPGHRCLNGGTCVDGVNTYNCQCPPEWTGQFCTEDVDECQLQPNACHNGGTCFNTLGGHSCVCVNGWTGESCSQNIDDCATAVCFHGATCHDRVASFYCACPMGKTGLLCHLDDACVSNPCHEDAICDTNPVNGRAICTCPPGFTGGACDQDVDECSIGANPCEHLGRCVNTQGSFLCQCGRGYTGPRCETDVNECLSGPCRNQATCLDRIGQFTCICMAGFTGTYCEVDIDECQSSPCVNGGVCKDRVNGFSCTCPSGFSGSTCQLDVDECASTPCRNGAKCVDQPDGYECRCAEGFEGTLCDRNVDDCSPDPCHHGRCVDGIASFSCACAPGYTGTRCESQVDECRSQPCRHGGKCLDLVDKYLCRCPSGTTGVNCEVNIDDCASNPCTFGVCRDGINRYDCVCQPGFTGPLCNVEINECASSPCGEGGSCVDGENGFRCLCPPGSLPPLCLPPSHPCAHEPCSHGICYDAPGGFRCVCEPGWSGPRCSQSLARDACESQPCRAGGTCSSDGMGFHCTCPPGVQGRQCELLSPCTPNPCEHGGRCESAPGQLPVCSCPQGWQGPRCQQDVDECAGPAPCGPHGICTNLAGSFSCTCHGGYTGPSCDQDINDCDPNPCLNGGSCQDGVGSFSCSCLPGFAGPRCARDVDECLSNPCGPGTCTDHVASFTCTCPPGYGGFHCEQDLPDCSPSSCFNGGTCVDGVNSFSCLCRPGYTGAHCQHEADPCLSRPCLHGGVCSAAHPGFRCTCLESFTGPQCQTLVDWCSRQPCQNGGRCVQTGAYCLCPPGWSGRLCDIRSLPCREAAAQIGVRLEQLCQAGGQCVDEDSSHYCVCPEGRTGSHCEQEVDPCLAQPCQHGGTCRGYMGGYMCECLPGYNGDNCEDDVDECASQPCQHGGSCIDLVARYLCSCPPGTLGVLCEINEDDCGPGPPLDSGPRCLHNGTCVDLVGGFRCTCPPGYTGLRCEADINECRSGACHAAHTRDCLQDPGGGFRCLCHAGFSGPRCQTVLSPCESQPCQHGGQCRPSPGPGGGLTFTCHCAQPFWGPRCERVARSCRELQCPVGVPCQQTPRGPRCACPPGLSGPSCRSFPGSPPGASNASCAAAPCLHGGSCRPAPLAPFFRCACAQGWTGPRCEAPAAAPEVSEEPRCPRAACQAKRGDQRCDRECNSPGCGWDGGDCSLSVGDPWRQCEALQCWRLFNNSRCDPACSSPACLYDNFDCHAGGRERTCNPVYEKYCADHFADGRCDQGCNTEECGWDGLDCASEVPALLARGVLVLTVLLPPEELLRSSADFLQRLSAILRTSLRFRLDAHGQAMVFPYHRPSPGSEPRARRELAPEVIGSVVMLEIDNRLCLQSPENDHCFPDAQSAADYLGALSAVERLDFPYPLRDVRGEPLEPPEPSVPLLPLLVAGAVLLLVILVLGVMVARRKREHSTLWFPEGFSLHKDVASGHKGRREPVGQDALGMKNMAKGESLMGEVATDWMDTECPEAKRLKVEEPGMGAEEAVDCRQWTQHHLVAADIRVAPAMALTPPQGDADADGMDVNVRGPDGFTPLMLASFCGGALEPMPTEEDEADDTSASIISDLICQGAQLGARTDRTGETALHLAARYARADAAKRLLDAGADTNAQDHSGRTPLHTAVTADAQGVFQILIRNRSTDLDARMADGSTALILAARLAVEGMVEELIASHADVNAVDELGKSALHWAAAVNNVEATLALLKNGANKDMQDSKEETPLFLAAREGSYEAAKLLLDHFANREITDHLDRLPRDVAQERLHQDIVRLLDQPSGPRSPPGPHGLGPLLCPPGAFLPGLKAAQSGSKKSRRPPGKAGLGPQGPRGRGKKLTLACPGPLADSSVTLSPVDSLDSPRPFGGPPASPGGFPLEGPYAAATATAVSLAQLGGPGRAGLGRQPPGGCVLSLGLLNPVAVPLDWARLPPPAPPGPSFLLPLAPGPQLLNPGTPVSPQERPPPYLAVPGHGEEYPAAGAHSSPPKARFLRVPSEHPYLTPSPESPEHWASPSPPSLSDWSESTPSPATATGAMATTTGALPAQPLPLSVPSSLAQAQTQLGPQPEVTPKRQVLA

[20] = small-molecule microarray binders of probe aEGFR, primary screen, biochemical, biotinylated probe, 635/667 nm fluorescence (AID 1097); conditions: higher = more signal;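 further: probe is a biotinylated anti-EGFR antibody binding compounds printed on slides; score combines fluorescence near 667 nm and signal to noise of each spot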

SMILES	composite z-score [1]	composite z-score [2]	composite z-score [3]	composite z-score [4]	composite z-score [5]	composite z-score [6]	composite z-score [7]	z-score [8]	composite z-score [9]	composite z-score [10]	composite z-score [11]	z-score [12]	z-score [13]	z-score [14]	composite z-score [15]	z-score [16]	composite z-score [17]	composite z-score [18]	composite z-score [19]	composite z-score [20]
COCCOC(=O)N1C(=O)[C@@]2(c3cc(C#CCNC(N)=O)ccc31)[C@H](C(=O)N1CCN(c3ncccn3)CC1)[C@H]1C(=O)O[C@H](c3ccccc3)[C@H](c3ccccc3)N1[C@@H]2c1ccc(OCCO)cc1	0.0392	0.382	0.0465	0.719	0.795	0.821	0.87	0.0006 (inactive)	0.601	0.0939	1.57	1.51 (inactive)	0.383 (inactive)	4.36 (inactive)	2.34	-0.351 (inactive)	0.0158	0.707	1.1	-0.0271
COc1ccc([Si](C)(C)[C@@H]2[C@@H](CC(=O)N3CCC[C@H]3CO)O[C@]3(C(=O)N(c4ccccc4)c4ccccc43)[C@H]2C)cc1	-0.527	0.411	-0.122	0.713	0.907	0.0499	1.11	-1.24 (inactive)	0.552	0.21	1.54	-1.57 (inactive)	-0.589 (inactive)	-1.79 (inactive)	2.37	2.79 (inactive)	-0.256	0.999	1.03	0.0436
CC(C)C(=C=CC[C@H](O)c1ccc(OCCO)cc1)CCO	-0.0762	0.887	-0.1	0.904	0.255	1.69	0.895	0.305 (inactive)	0.326	-0.0994	1.55	-1.83 (inactive)	-1.27 (inactive)	-0.768 (inactive)	2.22	-0.327 (inactive)	-0.0113	1.37	-0.0409	-0.12
Oc1ccc2cc[n+](Cc3sc4ccccc4c3Cl)cc2c1	0.997	-0.466	-0.0976	-0.299	-0.308	-0.159	1.64	1.7 (inactive)	0.031	0.16	0.599	0.0335 (inactive)	-1.43 (inactive)	2.3 (inactive)	3.37	-1.82 (inactive)	0.217	0.311	0.207	-0.0409
CCOC(=O)C[C@H]1[C@H](OC(=O)c2ccc(C(=O)c3ccccc3)cc2)[C@@H](NC(=O)c2ccccc2)c2cc(OCCCO)ccc2N1C(=O)c1ccc2ccccc2n1	-0.416	0.0991	-0.0206	0.234	1.27	0.682	0.417	-0.266 (inactive)	0.314	0.107	0.81	-0.121 (inactive)	-0.429 (inactive)	0.443 (inactive)	1.54	0.104 (inactive)	0.418	0.0946	1.03	-0.142
C=CC[C@]1(C(=O)NCc2ccccc2)N=C(c2ccc(OCCCO)cc2)O[C@H]1c1ccccc1N=[N+]=[N-]	-0.158	1.46	0.282	0.399	1.13	1.24	1.04	-0.71 (inactive)	1.08	-0.171	1.22	-1.33 (inactive)	0.0342 (inactive)	0.511 (inactive)	3.24	0.73 (inactive)	0.17	0.0073	1.11	0.0968
COc1ccc(C#Cc2ccc3c(c2)[C@]2(C(=O)N3)[C@H](C(=O)NC[C@H](O)c3ccccc3)[C@H]3C(=O)O[C@H](c4ccccc4)[C@H](c4ccccc4)N3[C@@H]2c2ccc(O)cc2)cc1	-0.384	0.736	-0.0824	0.857	1.2	1.52	1.34	0.254 (inactive)	0.243	-0.201	1.55	2.26 (inactive)	0.984 (inactive)	2.2 (inactive)	2.98	-0.0198 (inactive)	0.0078	0.904	0.729	0.0996
CC(C)C(O)C1C=CC2C(=O)N(c3ccccc3)C(=O)C2N1Nc1ccc([N+](=O)[O-])cc1 (stereo not given)	0.549	-0.0664	0.0485	0.569	0.951	1.34	0.8	1.07 (inactive)	0.886	-0.214	0.118	0.307 (inactive)	0.815 (inactive)	0.834 (inactive)	2.89	0.171 (inactive)	0.0827	-0.0213	0.614	0.117
O=C(c1ccccc1)N1C(=O)[C@]2(COC(c3ccc(OCCCO)cc3)=N2)Cc2ccccc21	0.303	0.863	0.11	0.879	0.839	1.72	1.34	1.23 (inactive)	0.647	-0.266	1.53	-1.84 (inactive)	0.901 (inactive)	4.51 (inactive)	3.17	-0.178 (inactive)	0.133	0.722	1.15	-0.0989
C=C(CCCC)/C(=C/C[C@@H](OC(=O)c1ccncc1)c1ccc(OCCO)cc1)c1cc(C(=O)OC)ccc1OC	-0.356	0.807	-0.129	0.63	-0.0009	0.382	1.01	5.07 (inactive)	-0.0132	-0.217	1.53	0.594 (inactive)	0.199 (inactive)	0.279 (inactive)	1.66	0.22 (inactive)	-0.166	0.874	0.975	-0.12
COC(=O)[C@@]1(CCC(=O)OC(C)(C)C)N=C(c2ccc(OCCCO)cc2)O[C@H]1c1ccccc1N=[N+]=[N-]	0.165	-0.15	-0.0354	-0.312	-0.0015	1.26	1.06	3.09 (inactive)	-0.161	0.119	1.28	0.0049 (inactive)	-0.786 (inactive)	33.6 (active)	1.83	0.817 (inactive)	-0.309	0.714	0.388	-0.0828
COc1cccc(-c2cccc(=O)o2)c1	0.782	-0.387	0.338	0.143	0.0405	0.851	0.322	5.22 (inactive)	0.807	-0.236	0.274	-1.24 (inactive)	-3.46 (inactive)	1.42 (inactive)	-0.33	0.696 (inactive)	0.716	0.335	-0.476	0.08
COc1ccc(CCNC(=O)[C@@]2(C)c3ccccc3C(=O)N(C(C)C)[C@H]2c2ccc(CO)cc2)cc1	-0.182	0.39	0.0376	0.4	0.246	0.693	1.3	-0.262 (inactive)	0.933	-0.394	0.601	-0.122 (inactive)	-0.366 (inactive)	-0.321 (inactive)	2.15	0.721 (inactive)	-0.107	0.456	-0.399	0.0117
C=CCOC(=O)[C@H]1[C@@H]2C(=O)O[C@@H](c3ccccc3)[C@@H](c3ccccc3)N2[C@@H](c2ccc(OCCOC(=O)[C@H]3C[C@H]4C(=O)N[C@@H](CCCCN(C)C)C(=O)N4[C@H]3c3ccc(O)cc3)cc2)[C@]12C(=O)Nc1ccc(I)cc12	-0.38	1.01	0.0266	0.948	1.33	1.77	1.3	1.49 (inactive)	0.0907	-0.274	1.55	-0.0743 (inactive)	-0.526 (inactive)	-0.698 (inactive)	2.49	-0.411 (inactive)	0.172	1.73	1.07	0.124
CCC(CC)C(O)C1C=CC2C(=O)NC(=O)C2N1Nc1ccccn1 (stereo not given)	-0.164	0.247	0.0119	0.368	0.795	0.675	1.12	0.32 (inactive)	0.305	0.0139	-0.26	0.188 (inactive)	1.22 (inactive)	0.315 (inactive)	1.35	-0.691 (inactive)	0.0744	-0.441	-0.412	0.148
CC(C)CNC(=O)[C@@]1(Cc2ccccc2I)c2ccccc2C(=O)N(C2CCCCC2)[C@H]1c1ccc(CO)cc1	0.654	1.26	0.162	0.685	0.142	0.925	1.05	-3.41 (inactive)	0.481	0.702	1.57	-1.32 (inactive)	-0.597 (inactive)	0.153 (inactive)	1.28	-0.518 (inactive)	0.164	-0.235	0.497	0.0066
O=C(N1CCCCC1)[C@]1(Cc2ccccc2)N=C(c2ccc(OCCCO)cc2)O[C@@H]1c1ccccc1	0.542	0.0149	-0.0183	0.541	1.51	1.03	0.884	-0.636 (inactive)	0.979	0.289	1.28	-0.425 (inactive)	-1.52 (inactive)	3.64 (inactive)	2.84	-0.331 (inactive)	0.18	-0.281	0.586	0.303
CCC[C@@H]1C[C@@]1(CCC)[C@@H](NS(=O)(=O)c1cccc2cccnc12)c1ccc(Cl)cc1	0.561	-0.754	0.0367	0.0835	0.763	0.858	0.917	-3.58 (inactive)	0.855	-0.0729	0.0685	0.788 (inactive)	1.01 (inactive)	0.478 (inactive)	2.66	-1.01 (inactive)	0.0763	-1.22	0.296	-0.136
O=C1C2C=CC(C(O)Cc3ccccc3)N(n3cnnc3)C2C(=O)N1Cc1ccccc1 (stereo not given)	0.442	-0.0532	0.038	0.426	1.43	0.489	0.984	0.793 (inactive)	0.307	-0.186	0.411	-0.112 (inactive)	0.116 (inactive)	0.343 (inactive)	2.93	-1.25 (inactive)	0.0906	-0.785	0.153	-0.0592
COCCOC(=O)N1C(=O)[C@@]2(c3cc(C#Cc4ccc(OC)cc4)ccc31)[C@H](c1ccc(O)cc1)N1[C@H](c3ccccc3)[C@H](c3ccccc3)OC(=O)[C@H]1[C@@H]2C(=O)N1CCc2cc(OC)c(OC)cc2C1	0.0419	0.87	0.0415	0.475	0.971	0.71	0.898	-0.0112 (inactive)	0.611	0.0873	1.55	0.728 (inactive)	-0.133 (inactive)	0.803 (inactive)	2.49	1.37 (inactive)	-0.0412	0.75	1.08	-0.115
